From PubChem BioAssay (NCI) come the findings set out here.

This is part of a sample that, as a whole, favours compounds with a hit. Of some 83,000 tested, about 20% had one in any assay.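 Percent growth is the endpoint: 0 to 100 indicates growth inhibition (40 means 60% inhibition), 0 means no net growth, and negative values indicate cell death.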 Values without a mark were called inactive. Active and inactive are the calls of the source. How the source made its calls: active means growth percent below 10; inactive means the rest.

Among the test systems are T-47D breast; BT-549 breast; MDA-MB-435 melanoma; SW-620 colon; MCF7 breast; HCT-116 colon; KM12 colon.
Assay in all cases: NCI-60 one-dose screen, 48 h (100 = growth as untreated, 0 = no growth, -100 = all killed)
What all share (conditions): 10 µM unless noted

Regarding `COc1cccc(-c2nc(SCC(=O)Nc3ccc(C(=O)/C=C/c4ccc(OC)c(OC)c4)cc3)[nH]c(=O)c2C#N)c1`, the growth in the test with T-47D breast is 78.1%; in the test on BT-549 breast, 85.4%; with MDA-MB-435 melanoma, 92.3%; in the test with SW-620 colon, 112%; in the test with MCF7 breast it was 82.4%; with HCT-116 colon, 77.7%. Besides, the growth in the test with KM12 colon was 81.5%.

In the case of `COc1ccc(C(=O)COc2ccc(/C=C3\Oc4ccc(OC)cc4C3=O)cc2)cc1`, the growth with T-47D breast was 103%; in the test with BT-549 breast, 99.2%; in the test on MDA-MB-435 melanoma, 115%; in the test with SW-620 colon it was 95.9%; in the test on MCF7 breast it was 110%; with HCT-116 colon, 84.9%. For the same molecule, the growth in the test on KM12 colon is 94%.

`NC(=NC1C2CC3CC(C2)CC1C3)Nc1ccc(I)cc1` (centres undefined): the growth is 2.31% (active) with T-47D breast; 53.7% in the test with BT-549 breast; 30.7% with MDA-MB-435 melanoma; 20.9% in the test on SW-620 colon; 9.29% (active) in the test with MCF7 breast; 8.08% (active) in the test with HCT-116 colon. In addition, the growth in the test on KM12 colon was 45.9%.

As to `O=C(Nc1ccccc1Cl)c1ccc(NC2=C(Cl)C(=O)N(C3CCCCC3)C2=O)cc1`, the growth is 38.7% [30 µM] in the test with T-47D breast; 60.5% [30 µM] in the test with BT-549 breast; 49.6% [30 µM] in the test on MDA-MB-435 melanoma; 56.7% [30 µM] in the test with SW-620 colon; 34.7% [30 µM] in the test on MCF7 breast; 111% [30 µM] in the test with HCT-116 colon. Moreover, the growth with KM12 colon was 64.9% [30 µM].

As to `COc1ccc(C(=O)COc2cccc(/C=C3\CSc4ccccc4C3=O)c2)cc1`, the growth in the test with T-47D breast is 69.7%; in the test with BT-549 breast, -74.8% (active); in the test on MDA-MB-435 melanoma, -21.1% (active); in the test on SW-620 colon, -96.9% (active); in the test with MCF7 breast, -79.8% (active); in the test with HCT-116 colon, -87.5% (active). The growth in the test on KM12 colon was -77.3% (active).

Regarding `Cc1cc(C)nc(SC2=C(Nc3cc(Cl)ccc3O)C(=O)N(Cc3ccccc3)C2=O)n1`, the growth was 60.8% [30 µM] with T-47D breast; 85.2% [30 µM] with BT-549 breast; 71.6% [30 µM] with MDA-MB-435 melanoma; 91.8% [30 µM] in the test with SW-620 colon; 46.4% [30 µM] in the test on MCF7 breast; 83% [30 µM] in the test with HCT-116 colon. In addition, the growth in the test with KM12 colon was -23.1% [30 µM] (active).

For the molecule `CCC#CC[C@H](O)C/C=C1/C(=O)C=C[C@@H]1C/C=C\CCCC(=O)OC`, the growth with T-47D breast is 5.68% (active); in the test on BT-549 breast, -0.591% (active); in the test on MDA-MB-435 melanoma, 1.89% (active); with SW-620 colon it was -12.5% (active); in the test with MCF7 breast, 15.1%; in the test on HCT-116 colon it was -49.7% (active). Also, the growth in the test with KM12 colon was -49% (active).

For the molecule `COc1cc2c(cc1O)CC[C@@H]1[C@@H]2CC[C@]2(C)[C@@H](OCCCN(C)C)CC[C@@H]12`, the growth in the test on T-47D breast was -48.9% (active); in the test on BT-549 breast it was -54.4% (active); in the test with MDA-MB-435 melanoma, -61.8% (active); with SW-620 colon, -43.1% (active); in the test on MCF7 breast, -68.9% (active); in the test with HCT-116 colon, -71% (active). Besides, the growth with KM12 colon is -48.5% (active).

For `COc1ccc(CN2c3ccccc3Sc3ccccc32)c(C(F)(F)F)c1`, the growth was 25.9% with T-47D breast; 53.5% with BT-549 breast; -33.6% (active) in the test with MDA-MB-435 melanoma; 25.8% in the test on SW-620 colon; 24.5% in the test with MCF7 breast; 7.74% (active) in the test on HCT-116 colon. Moreover, in the test on KM12 colon, the growth is 20%.

`CCOC(=O)c1sc(Nc2ccc(Cl)cc2)nc1C`: the growth is 6.67% (active) in the test with T-47D breast; -4.09% (active) in the test with BT-549 breast; 23.1% with MDA-MB-435 melanoma; 28.2% in the test with SW-620 colon; 13% with MCF7 breast; 5.31% (active) in the test on HCT-116 colon. In the test with KM12 colon, the growth was -1.62% (active).

For the molecule `CCCc1cc(=O)n2c(C(=O)Nc3cccc(C(=O)OCC)c3)c(C(=O)Nc3ccc(F)cc3)sc2n1`, the growth was 53.9% [30 µM] in the test with T-47D breast; 82.5% [30 µM] in the test on BT-549 breast; 73.4% [30 µM] in the test on MDA-MB-435 melanoma; 55.9% [30 µM] with SW-620 colon; 57.4% [30 µM] with MCF7 breast; 17.7% [30 µM] with HCT-116 colon. Also, the growth with KM12 colon was 82.9% [30 µM].

Regarding `CN1CCN(c2ccc3nc(-c4ccc(OCCCCN5CCN(CCCCN6C(=O)c7cccc8cccc(c78)C6=O)CC5)cc4)[nH]c3c2)CC1`, the growth was 36.1% in the test on T-47D breast; 47% in the test with BT-549 breast; 65.9% in the test with MDA-MB-435 melanoma; 84.2% with SW-620 colon; 68.5% in the test on MCF7 breast; 45.9% in the test with HCT-116 colon. Moreover, in the test on KM12 colon, the growth is 86.8%.

For `CC(C)(CCCN=C(N)Nc1ccc(Cl)cc1)c1ccc(F)cc1`, the growth in the test with T-47D breast was 53.9%; with BT-549 breast it was 82.6%; with MDA-MB-435 melanoma, 63%; in the test on SW-620 colon, 43.4%; with MCF7 breast, 52.9%; with HCT-116 colon, 28.6%. Besides, the growth in the test with KM12 colon was 57.5%.

`COc1ccc(CN2c3ccccc3Oc3ccccc32)cc1O`: the growth with T-47D breast is 30.6%; in the test with BT-549 breast, 39.9%; in the test with MDA-MB-435 melanoma it was 9.49% (active); in the test on SW-620 colon it was 27%; with MCF7 breast, 27.3%; with HCT-116 colon it was 13.7%. For the same molecule, the growth in the test on KM12 colon was 20.9%.

`COc1ccc(-c2nnc(SCC(=O)c3ccc(Cl)cc3)o2)cc1`: the growth in the test with T-47D breast was 89.6%; with BT-549 breast it was 105%; in the test on MDA-MB-435 melanoma, 108%; with SW-620 colon, 107%; in the test with MCF7 breast it was 108%; in the test with HCT-116 colon, 107%. Also, the growth in the test on KM12 colon is 102%.

For `C/C1=C\CC[C@@]2(C)O[C@H]2[C@H]2OC(=O)C(CN3CCN(CC4C(=O)O[C@H]5[C@H]4CC/C(C)=C/CC[C@@]4(C)O[C@@H]54)CC3)[C@@H]2CC1` (some centres undefined), the growth with T-47D breast was 81.5%; in the test on BT-549 breast, 105%; with MDA-MB-435 melanoma, 89.1%; in the test on SW-620 colon it was 86.3%; in the test with MCF7 breast, 74.4%; in the test with HCT-116 colon it was 88%. For the same molecule, in the test with KM12 colon, the growth is 98.5%.

For `COc1ccccc1Nc1nc(-c2cc3cccc(C(F)(F)F)c3oc2=O)cs1`, the growth was 68.9% in the test with T-47D breast; 41.9% with BT-549 breast; -44.8% (active) in the test on MDA-MB-435 melanoma; 24% with SW-620 colon; 15.7% in the test on MCF7 breast; 2.41% (active) in the test with HCT-116 colon. For the same molecule, the growth with KM12 colon is 3.87% (active).
